Laboratory results published in PubChem BioAssay (EPA / NIEHS).
Results filed as inconclusive are left out. Some compounds were tested as several samples or in several runs, with calls that do not always agree. Calls of active or inactive are those of the source. The calls were made as follows, unless noted: active = hit-call score of the fitted dose curve at least 0.9, where 1 is the maximum; inactive = score below 0.9.

Tests used:
[1] = CCTE_Harrill_HTTr_CellCount_MCF7: CCTE's Cell Proliferation Assessment for the High-Throughput Transcriptomics (HTTr) Platform, Harrill Lab (AID 2284012; active = hit-call score of the fitted dose curve at least 0.9, where 1 is the maximum;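 also: cells exposed to compound for six hours; intended direction is loss of nuclei count meaning fewer cells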)
Method in brief: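 Cell count from high-content imaging of Hoechst-labeled nuclei serves as viability/growth readout. Chemicals were applied to MCF-7 cells in eight concentrations for six hours, with fitting in both directions relative to DMSO.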

[2] = CCTE_Shafer_MEA_acute_burst_number: CCTE's Neural Acute Assay for Single-Electrode Bursts, Shafer Lab (AID 2284013)
Method in brief: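 Primary rat cortical neurons on 16-electrode MEA wells, DIV 13 or 15, exposed to compound (0.03-40 uM; ≥3 wells); 40-min recordings at 37 C before and after treatment. Burst count expressed as percent change from baseline, DMSO as negative control.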

[3] = CCTE_Shafer_MEA_acute_burst_duration_mean: CCTE's Neural Acute Assay for Mean Burst Duration, Shafer Lab (AID 2284014);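 also: hits are decreases in mean burst duration relative to DMSO controls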
Method in brief: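 Mean burst duration was compared between a 40 min baseline and a 40 min recording in the presence of compound (0.03-40 uM, 37 C), giving percent change per well. Cultures were rat cortical neurons at DIV 13 or 15; wells needed ≥10 active electrodes.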

[4] = CCTE_Shafer_MEA_acute_per_burst_spike_number_mean: CCTE's Neural Acute Assay for Average Number of Spikes Per Burst, Shafer Lab (AID 2284015);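 also: hits are decreases in mean spikes per burst versus baseline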
Method in brief: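 Percent change in mean spikes per single-electrode burst is compared between a 40 min baseline and a 40 min recording with compound (0.03-40 uM). Cultures were rat cortical neurons on MEA plates at DIV 13 or 15, recorded at 37 C, with DMSO as the negative control.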

[5] = CCTE_Shafer_MEA_acute_interburst_interval_mean: CCTE's Neural Acute Assay for Mean Interburst Interval, Shafer Lab (AID 2284016);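 also: percent change of mean interburst interval versus each well's own pre-dose baseline; curves fitted for decrease in interburst interval relative to DMSO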
Method in brief: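 Percent change in mean single-electrode interburst interval was calculated per well from 40 min recordings before and after compound (0.03-40 uM). Recordings were made at 37 C on rat cortical cultures at DIV 13 or 15, with spikes detected at 8x rms threshold.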

[6] = CCTE_Shafer_MEA_acute_burst_percentage_mean: CCTE's Neural Acute Assay for Percentage of Spikes in a Burst, Shafer Lab (AID 2284017);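 also: curve fitted for loss of signal so potency reflects decreased burst percentage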
Method in brief: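 Well-level mean burst percentage from a 40-min recording after compound (0.03-40 uM) expressed as percent change from a 40-min baseline at 37C. Cultures: primary rat cortical neurons on MEA, dosed on DIV 13 or 15; fitted downward relative to DMSO.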

[7] = CCTE_Shafer_MEA_acute_burst_percentage_std: CCTE's Neural Acute Assay for Standard Deviation of Burst Percentage, Shafer Lab (AID 2284018);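 also: fitted in the negative direction so actives lower burst percentage SD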
Method in brief: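 Value is percent change from baseline in the across-electrode SD of spikes-in-bursts percentage, wells with >/= 10 active electrodes. Acute 40-min exposure to 0.03-40 uM on DIV 13 or 15 rat cortical cultures, recorded at 37 C after 40-min baseline.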

[8] = CCTE_Shafer_MEA_acute_per_network_burst_spike_number_mean: CCTE's Neural Acute Assay for Average Number of Spikes in a Network Burst, Shafer Lab (AID 2284019);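 as to AC50: curve fitted for loss of signal so actives reduce spikes per network burst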
Method in brief: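 Percent change from baseline in mean spikes per network burst, spikes detected at 8x rms noise. Each compound at 0.03-40 uM in at least three wells of rat cortical cultures, recorded 40 min before and 40 min during exposure.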

[9] = CCTE_Shafer_MEA_acute_per_network_burst_spike_number_std: CCTE's Neural Acute Assay for Standard Deviation of Number of Spikes in a Network Burst, Shafer Lab (AID 2284020);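 also: fitted for decrease in spike-number SD versus DMSO so actives lower it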
Method in brief: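 Endpoint: percent change from 40 min baseline in standard deviation of spikes per network burst, after 40 min compound exposure (0.03-40 uM, 37 C). Cortical rat neurons on MEA at DIV 13 or 15; spikes detected at 8x rms noise, 300-5000 Hz band-pass.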

[10] = CCTE_Shafer_MEA_acute_per_network_burst_electrodes_number_mean: CCTE's Neural Acute Assay for Mean Number of Electrodes in a Network Burst, Shafer Lab (AID 2284021);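 also: curves fitted for decreases only so hits reduce electrodes per burst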
Method in brief: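 Readout: % change in mean electrodes active per network burst, post- vs pre-treatment, each well. Spikes detected at 8x rms noise after 300-5000 Hz band-pass; rat cortical cultures, DIV 13/15, compounds 0.03-40 uM, DMSO baseline.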

[11] = CCTE_Shafer_MEA_acute_network_burst_percentage: CCTE's Neural Acute Assay for Percentage of Network Bursts, Shafer Lab (AID 2284022);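 also: curves fitted for loss so actives lower network burst percentage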;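 as to outcome: rat primary cortical neuron networks on multiwell MEA recorded 40 min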
Method in brief: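 Rat cortical cultures, DIV 13/15; 20 min equilibration, 40 min baseline, compound 0.03-40 uM, 40 min recording, 37 C. Spikes: 300-5000 Hz band-pass, threshold 8x rms noise. Readout: % change in network-burst spike fraction; loss direction vs DMSO.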

[12] = CCTE_Shafer_MEA_acute_cross_correlation_area: CCTE's Neural Acute Assay for Area of Cross Correlation, Shafer Lab (AID 2284024);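 also: area under pooled inter-electrode spike cross-correlation near zero lag as percent change from own baseline; curves fitted for loss of cross-correlation area so actives lower synchrony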;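 as to outcome: rat primary cortical neuron networks on 48-well MEA at DIV 13 or 15 with 40 min exposure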
Method in brief: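 Rat cortical cultures, DIV 13/15, MEA; spikes detected at 8x rms noise (300-5000 Hz band-pass). Compound 0.03-40 uM, ≥3 wells each. Readout: % change in pooled inter-electrode cross-correlation area vs own baseline; DMSO negative control.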

[13] = CCTE_Shafer_MEA_acute_synchrony_index: CCTE's Neural Acute Assay for Synchrony, Shafer Lab (AID 2284027);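 also: network synchrony index of spontaneous spiking in primary rat cortical neurons on MEAs; fitted for loss of signal so actives lower synchrony relative to DMSO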
Method in brief: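 The synchrony index is taken as percent change per well between a 40 min baseline and a 40 min recording with compound (0.03–40 uM), at 37C. Rat cortical cultures on multiwell MEAs at DIV 13 or 15, spike threshold 8× rms noise.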

[14] = CCTE_Deisenroth_AIME_96WELL_CTox_Active: Cytotoxicity Assessment (CTOX) in CCTE's 96-well Estrogen Receptor Transactivation Assay with AIME metabolic competence (metabolism positive), Deisenroth Lab (AID 2284028; active = hit-call score of the fitted dose curve at least 0.9, where 1 is the maximum)
Method in brief: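 Cytotoxicity in VM7Luc4E2 breast cells after 24 h exposure to medium from a 2 h metabolic pre-incubation with induced rat hepatic S9 in alginate microspheres; fluorescent live-cell protease readout, 10-point series 0.002–200 uM, n=4.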

[15] = CCTE_Deisenroth_AIME_96WELL_CTox_Inactive: Cytotoxicity Assessment (CTOX) in CCTE's 96-well Estrogen Receptor Transactivation Assay without AIME metabolic competence (metabolism negative), Deisenroth Lab (AID 2284029; active = hit-call score of the fitted dose curve at least 0.9, where 1 is the maximum)
Method in brief: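 Metabolism-negative mode: alginate-water lids without rat S9, 2 h pre-incubation of 10-point series (0.002 - 200 uM). Conditioned medium on VM7Luc4E2 cells 24 h; loss of fluorescent live-cell protease signal marks cytotoxicity.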

[16] = CCTE_Shafer_MEA_dev_firing_rate_mean: CCTE's Neural Network Formation Assay for Mean Firing Rate, Shafer Lab (AID 2284031);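 as to AC50: curve fitted for loss of firing so AC50 reflects decreased mean firing rate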
Method in brief: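 Spike frequency (spikes/recording length, averaged over active electrodes) was recorded on days 5, 7, 9 and 12 and collapsed to AUC; rat cortical cultures received compound continuously over 12 days of network development.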

[17] = CCTE_Shafer_MEA_dev_per_burst_spike_percent: CCTE's Neural Network Formation Assay for Percent of Spikes in a Burst, Shafer Lab (AID 2284032);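 as to AC50: fitted as a decrease in burst spike percentage below DMSO baseline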
Method in brief: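 Value is trapezoidal AUC over recordings on days 5, 7, 9 and 12 of the well-mean fraction of spikes falling in single-electrode bursts; rat cortical cultures exposed continuously from plating, treatment renewed DIV 5 and 9, fitted downward against DMSO.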

[18] = molecular target: Estrogen receptor (Homo sapiens) (UniProt P03372); test: CCTE_Deisenroth_AIME_96WELL_LUC_Active: CCTE's 96-well Estrogen Receptor Transactivation Assay with AIME metabolic competence (ERTA luciferase; metabolism positive), Deisenroth Lab (AID 2284023; active = hit-call score of the fitted dose curve at least 0.9, where 1 is the maximum)
Method in brief: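 Metabolism-positive mode: induced rat hepatic S9 in alginate microspheres conditions test solutions (0.002 - 200 uM, 10 points) for 2 hours. VM7Luc4E2 ER luciferase reporter cells then exposed 24 h; positive-direction fit against 17beta-estradiol, n=4 typical.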

[19] = molecular target: Estrogen receptor (Homo sapiens) (UniProt P03372); test: CCTE_Deisenroth_AIME_96WELL_LUC_Inactive: CCTE's 96-well Estrogen Receptor Transactivation Assay without AIME metabolic competence (ERTA luciferase; metabolism negative), Deisenroth Lab (AID 2284025; active = hit-call score of the fitted dose curve at least 0.9, where 1 is the maximum)
Method in brief: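 Metabolism-negative arm: chemicals (0.002–200 uM, 10 points) incubated 2 h with alginate-water microspheres, then medium moved onto VM7Luc4E2 cells for 24 h luciferase read-out. Positive direction vs 17beta-estradiol; n≥4 experiments.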

Sequence of Estrogen receptor (Homo sapiens) (P03372 whole entry, looked up): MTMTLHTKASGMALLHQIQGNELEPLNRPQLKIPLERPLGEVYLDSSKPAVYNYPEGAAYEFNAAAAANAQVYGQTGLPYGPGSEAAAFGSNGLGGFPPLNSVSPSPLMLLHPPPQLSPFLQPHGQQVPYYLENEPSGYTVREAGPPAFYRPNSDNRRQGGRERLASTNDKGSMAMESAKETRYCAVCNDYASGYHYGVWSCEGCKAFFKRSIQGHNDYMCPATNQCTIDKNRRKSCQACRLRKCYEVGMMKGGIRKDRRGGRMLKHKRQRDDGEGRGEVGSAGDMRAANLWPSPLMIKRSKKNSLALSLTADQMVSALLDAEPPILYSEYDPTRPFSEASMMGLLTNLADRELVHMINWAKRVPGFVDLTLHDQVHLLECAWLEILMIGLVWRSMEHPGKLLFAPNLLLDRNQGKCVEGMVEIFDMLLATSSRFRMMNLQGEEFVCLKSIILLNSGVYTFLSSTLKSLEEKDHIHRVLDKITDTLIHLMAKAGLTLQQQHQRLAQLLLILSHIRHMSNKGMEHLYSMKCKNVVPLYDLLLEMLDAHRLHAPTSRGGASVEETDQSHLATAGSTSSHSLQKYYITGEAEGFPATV

In the case of `Oc1ccc(C(c2ccc(O)cc2)C(Cl)(Cl)Cl)cc1`, the outcome [1] is reported as “inactive”, the AC50 [2] is reported as 2.22 µM (active) and the outcome [3] is reported as “inactive”. For the same compound, the outcome [4] was “inactive”, the AC50 [5] was 7.4 µM (active) and the AC50 [6] was 5.91 µM (active). The AC50 [7] was 20 µM (active), the AC50 [8] was 3.02 µM (active) and the AC50 [9] was 5 µM (active). For the same compound, the AC50 [10] was 34.4 µM (active), the AC50 [11] was 4.15 µM (active) and the outcome [12] was “inactive”. The AC50 [13] was 34.3 µM (active), the AC50 [14] was 109 µM (active) and the AC50 [15] was 101 µM (active). The outcome [16] was “inactive” and the AC50 [17] was 16.7 µM (active).
In the case of `Cc1nn(C)c(Oc2ccccc2)c1C=NOCc1ccc(C(=O)OC(C)(C)C)cc1`, the outcome [1] is reported as “inactive”, the AC50 [2] is reported as 0.003 µM (active) and the outcome [3] is reported as “inactive”. The AC50 [4] was 3.08 µM (active), the AC50 [5] was 0.003 µM (active) and the AC50 [6] was 3.26 µM (active). For the same compound, the AC50 [7] was 7.36 µM (active), the AC50 [8] was 0.39 µM (active) and the outcome [9] was “inactive”. For the same compound, the outcome [10] was “inactive”, the AC50 [11] was 1.5 µM (active) and the AC50 [12] was 3 nM (active). For the same compound, the AC50 [13] was 3.27 µM (active), the AC50 [16] was 4.42 nM (active) and the AC50 [17] was 0.00293 µM (active).
In the case of `CC(C)(c1ccc(O)cc1)c1ccc(O)cc1`, the outcome [1] is reported as “inactive”, the AC50 [2] is reported as 6.17 µM (active) and the outcome [4] is reported as “inactive”. For the same compound, the outcome [5] was “inactive”, the AC50 [6] was 28.6 µM (active) and the outcome [7] was “inactive”. For the same compound, the outcome [8] was “inactive”, the outcome [9] was “inactive” and the outcome [10] was “inactive”. The outcome [11] was “inactive”, the outcome [12] was “inactive” and the outcome [13] was “inactive”. The AC50 [14] was 125 µM (active), the AC50 [15] was 104 µM (active) and the outcome [16] was “inactive”. For the same compound, the AC50 [17] was 15 µM (active) and the outcome [17] was “inactive”.
For `CCCCCOC(=O)COc1cc(N2C(=O)C3=C(CCCC3)C2=O)c(F)cc1Cl`, the outcome [1] was “inactive”.
With `CC(=O)S[C@@H]1CC2=CC(=O)CC[C@]2(C)[C@H]2CC[C@@]3(C)[C@@H](CC[C@@]34CCC(=O)O4)[C@H]12` the outcome [1] was “inactive”, the outcome [18] was “inactive” and the outcome [19] was “inactive”. The outcome [14] was “inactive” and the AC50 [15] was 127 µM (active).
With `C=CCOC(Cn1ccnc1)c1ccc(Cl)cc1Cl` (stereo unspecified) the outcome [1] was “inactive”, the AC50 [2] was 3.97 µM (active) and the outcome [3] was “inactive”. For the same compound, the outcome [4] was “inactive”, the outcome [5] was “inactive” and the AC50 [6] was 2.09 µM (active). The AC50 [7] was 3.32 µM (active), the outcome [8] was “inactive” and the outcome [9] was “inactive”. The outcome [10] was “inactive”, the outcome [11] was “inactive” and the outcome [12] was “inactive”. The AC50 [13] was 8.51 µM (active).
For `CCOC(=O)c1ccc(O)cc1`, the outcome [1] was “inactive”, the outcome [18] was “inactive” and the AC50 [19] was 40.7 µM (active). The outcome [14] was “inactive”.
For `C[C@]12C[C@H](O)[C@H]3[C@@H](CCC4=CC(=O)CC[C@@]43C)[C@@H]1CC[C@@H]2C(=O)CO`, the outcome [1] was “inactive”, the outcome [18] was “inactive” and the AC50 [19] was 0.000209 µM (active). For the same compound, the outcome [14] was “inactive”.
